Screening data: PubChem, Emory University Molecular Libraries Screening Center
Many of the other results were omitted from the sample, so hits are more common in it than they were.
14-3-3g Raf: 14-3-3 gamma protein interaction modulation; P61981; FP, 14-3-3gamma / TMR-pS259-Raf peptide binding; inhibition, % at 40 µM; 0.19% of 160,000 active; in the data active means inhibition above about 30%;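 further: 0% = protein plus tracer without compound and 100% = blank with tracer alone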
Target sequence (P61981 whole entry, looked up): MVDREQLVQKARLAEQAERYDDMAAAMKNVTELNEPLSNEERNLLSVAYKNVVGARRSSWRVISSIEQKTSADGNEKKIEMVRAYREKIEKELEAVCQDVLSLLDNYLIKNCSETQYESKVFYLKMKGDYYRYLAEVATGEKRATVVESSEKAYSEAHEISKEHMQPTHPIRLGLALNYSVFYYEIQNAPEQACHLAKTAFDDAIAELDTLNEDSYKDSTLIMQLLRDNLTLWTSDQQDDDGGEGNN
* = called active by the depositor; + = active, no number; ! = not confirmed by another sample.

SMILES | 14-3-3g Raf
O=C1C(Nc2ccccc2)=CC(=NS(=O)(=O)c2cccs2)c2ccccc21 | -79
Cc1ccc(NC(=O)c2c(-c3ccccc3Cl)noc2C)cc1 | -1
COc1cccc(-c2ccc3c(N)c(C(=O)c4ccc(Cl)cc4)sc3n2)c1 | -3
COc1ccc(C2C(C(=O)Nc3nc4ccc(OC)cc4s3)c3cc(OC)c(OC)cc3C(=O)N2C)cc1 (stereo not drawn) | -286
Cc1ccc2cc3cc(C(=O)NCCCN4CCN(C)CC4)oc3nc2c1 | 66*
CCN(CC)c1nc(C#N)cc(-c2ccccc2)n1 | -6
CCN1C(=O)c2cccc3c(S(=O)(=O)N4CCCc5ccccc54)ccc1c23 | 33*
Cc1cc(C=Nc2ccc(N3CCOCC3)cc2)c(O)c([N+](=O)[O-])c1 | 86*
Clc1ccccc1C1C=C(c2cccs2)Nc2nnnn21 (stereo not drawn) | -5
Cc1ccccc1N(C)S(=O)(=O)c1ccc2[nH]cc(C(=O)NCC3CCCO3)c(=O)c2c1 (stereo not drawn) | -6
O=C(Nc1cc(N=Cc2cc(Cl)ccc2O)ccc1Cl)c1ccccc1 | -5
COc1cccc(C=Nc2ccc3oc(-c4cccc(Br)c4)nc3c2)c1O | -56
C=CCN(CC=C)C(=O)C[n+]1cccc(C(N)=O)c1 | 1
COc1cc2c(cc1OC)C(C(=O)Nc1cc(OC)c(OC)c(OC)c1)C(c1ccccc1F)N(C)C2=O (stereo not drawn) | -7
CCn1cc(C(=O)NC2CCCCC2)c(=O)c2cc(S(=O)(=O)N3CCCCCC3)ccc21 | 6
Cc1ccc2cc3cc(C(=O)NC4CCCC4)oc3nc2c1 | 13
COc1ccc(Nc2cc(Cl)c3nonc3c2[N+](=O)[O-])cc1 | -79
CC(C(=O)NC1CCCCC1)N1C(=O)c2ccccc2C1=O (stereo not drawn) | -4
O=C1c2cccc3c(N4CCCCC4)ccc(c23)C(=O)N1CCCO | -18
CCOc1cccc(C(=O)Nc2ccc3nn(-c4cccc5ccccc45)nc3c2)c1 | -35
O=C1Nc2cc(C(=O)N3CCOCC3)ccc2SC1N1CCCC1 (stereo not drawn) | -6
CCC(CO)NCC(O)Cn1cnc2c1c(=O)n(C)c(=O)n2C (stereo not drawn) | -3
COc1ccccc1C(=O)NCCCC(=O)O | 3
O=C(CCCn1c2ccccc2c(=O)c2ccccc21)NCc1ccc(F)cc1 | -17
O=[N+]([O-])c1ccc(N2CCCC2)cc1NCCCO | -5
SMILES | 14-3-3g Raf
O=C(NC1CCN(Cc2ccccc2)CC1)c1ccc2c(c1)[nH]c(=S)n1c3ccccc3nc21 | -10
CCCSc1nnc2c(n1)OC(c1cccc(C)n1)Nc1ccccc1-2 (stereo not drawn) | -5
COCCNC(=O)c1c[nH]c2ccc(S(=O)(=O)N(C)c3ccc(F)cc3)cc2c1=O | -5
CCCN1CCN(c2cc(Nc3cccc(C(=O)OCC)c3)c3c4c(onc24)-c2ccccc2C3=O)CC1 | -202
Cc1ccc(C)c(Cn2c(CCNC(=O)c3ccc(F)cc3)nc3ccccc32)c1 | 4
COc1ccc(-n2nc(C(=O)N3CCOCC3)c3ccccc3c2=O)c(OC)c1 | 2
CC(=O)OCCNc1ccc2noc3c2c1C(=O)c1ccccc1-3 | +
Cc1csc(NC(=O)CSc2nsc(SCC(=O)Nc3nc(C)cs3)c2C#N)n1 | 75*
Fc1cccc(C2C=C(c3ccc(Cl)cc3)Nc3nnnn32)c1 (stereo not drawn) | -1
C=CCSc1nnc2c(n1)OC=Nc1ccc(Br)cc1-2 | -7
O=C(O)CC(C(=O)OCC1CCCO1)N1CCOCC1 (stereo not drawn) | -6
CC(C)CC1=NN(C(=O)COc2ccccc2)C(O)(C(F)(F)F)C1 (stereo not drawn) | 0
CCOc1ccc(C2CC(=O)C3=C(C2)Nc2ccccc2NC3c2ccc3c(c2)OCO3)cc1OC (stereo not drawn) | 1
CC(C)C(C(=O)OCC(=O)c1ccccc1)N1C(=O)C2C3CCC(C3)C2C1=O (stereo not drawn) | 5
CC1(C)CC(=O)C=C(N2CCN(C3=CC(=O)CC(C)(C)C3)CC2)C1 | 0
COc1ccc(-n2nc3c(c2NC(=O)c2ccc(OC(C)C)cc2)CS(=O)C3)cc1 (stereo not drawn) | -13
CSc1nnc2c(n1)OC(C1CC=C(C)CC1C)Nc1ccccc1-2 (stereo not drawn) | 83*
O=C(Nc1cccc(C(F)(F)F)c1)c1ccc(NC(=O)c2cccc(Br)c2)cc1 | -15
CCN(CC)c1ccc(-c2cc(C#N)on2)cc1 | 41*
Cc1cc(N2CCOCC2)nc2ccc(NC(=O)CCC(=O)NCC3COc4ccccc4O3)cc12 (stereo not drawn) | 1
COC(=O)c1sc2nc(-c3ccncc3)cc(C(F)(F)F)c2c1N | -38
CN(C(=O)c1ccc2c(c1N)C(=O)c1ccccc1C2=O)c1ccccc1 | 132*
CCc1ccc(C2Nc3ccc(Br)cc3-c3nnc(SC)nc3O2)cc1 (stereo not drawn) | 0
O=C1CN(S(=O)(=O)c2ccc(F)cc2)CC(=O)N1CCc1ccccc1 | -6
CCC(=O)Nc1ccc(S(=O)(=O)Nc2cc(C)on2)cc1 | -6
SMILES | 14-3-3g Raf
O=C(NCc1ccccc1Cl)c1ccc2c(=O)n(CCC3=CCCCC3)c(=S)[nH]c2c1 | 4
O=C(c1c[nH]c2ccc(S(=O)(=O)N3CCCCC3c3cccnc3)cc2c1=O)N1CCCC1 (stereo not drawn) | -9
Cc1nc2nc(Cc3ccccc3)[nH]n2c(=O)c1Cl | 5
O=c1oc2ccccc2cc1C1=NN(c2ccccc2)C(c2ccccc2)C1 (stereo not drawn) | 54*
CCS(=O)(=O)N1N=C(c2ccc(NS(C)(=O)=O)cc2)CC1c1ccc(F)cc1 (stereo not drawn) | 92*
C=CCOc1cccc(C2Nc3ccccc3-c3nnc(SC)nc3O2)c1 (stereo not drawn) | 134*
COc1ccc(N=Cc2cc(Cl)cc([N+](=O)[O-])c2O)cc1Cl | -20
CSc1nnc2c(n1)OC(c1ccc(OCC(=O)O)cc1)Nc1ccccc1-2 (stereo not drawn) | -3
Cc1ccc2[nH]c3nc(SCC(C)C)nnc3c2c1 | -10
CC(=O)N1c2ccc(S(=O)(=O)CCC(=O)Nc3cc(C)ccc3C)cc2CC1C (stereo not drawn) | 34*
Cc1nnc(-c2ccccc2)nn1 | 86*
COc1cccc2c1C(=O)c1c(O)c3c(c(O)c1C2=O)C[C@@](O)(C(C)=O)C[C@@H]3O[C@H]1C[C@H](N)[C@H](O)[C@H](C)O1 | -4
O=C(Cn1ncc2c(=O)oc3ccccc3c21)N1CCCCC1 | -8
Cc1ccc(C(=O)NCCNC(=O)c2ccncc2)cc1 | 0
O=C(Nc1cccc(N=Cc2c(O)ccc3cc([N+](=O)[O-])ccc23)c1)c1ccc(F)cc1 | -1
Cc1ccc(N2N=C(c3ccccc3)CC2c2ccccc2)cc1 (stereo not drawn) | -9
CCOC(=O)C1=C(C)NC2=C(C(=O)CC(C)(C)C2)C1c1ccccn1 (stereo not drawn) | -5
Cc1cc(=O)oc(C)c1C(=O)NCc1ccccn1 | 45*!
CCOC(=O)c1cccc(NS(=O)(=O)c2ccc3c(c2)CC(C)N3C(C)=O)c1 (stereo not drawn) | -4
O=C1c2cccc(Cl)c2C(=O)c2c1cccc2N1CCOCC1 | 4
CSc1nnc2c(n1)OC(c1ccc(N(C)C)cc1)Nc1ccccc1-2 (stereo not drawn) | -2
Cc1cccc(NC(=O)c2ccc(S(=O)(=O)N3CCc4ccccc4C3)cc2)c1C | -1
COc1cc2nc(SCc3cccc(Cl)c3)n3nc(C)nc3c2cc1OC | -9
CN(c1ccc(F)cc1)S(=O)(=O)c1ccc2[nH]cc(C(=O)NCc3ccccn3)c(=O)c2c1 | +
